Source: PubChem (NMMLSC)
Rows were chosen to be rich in hits. Some 1.2% of all compounds tested hit in one or more screens of this group.
RGS7-Gao reg = regulators of human RGS7-Galphao interaction; binding response (% of control), % at 10 µM; P09471; AID 1439; 220,000 tested, 0.35% active; Multiplexed bead flow cytometry, RGS7-Galphao binding; actives lie on both sides; in the data active means binding response below about 49% or above about 150%; inconclusive means no clear call, values can overlap the other calls; inactive means in between;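 further: fluorescent Galphao held in activated GDP-AlF4 state binding bead-coupled RGS7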
Target sequence (P09471 whole entry, looked up): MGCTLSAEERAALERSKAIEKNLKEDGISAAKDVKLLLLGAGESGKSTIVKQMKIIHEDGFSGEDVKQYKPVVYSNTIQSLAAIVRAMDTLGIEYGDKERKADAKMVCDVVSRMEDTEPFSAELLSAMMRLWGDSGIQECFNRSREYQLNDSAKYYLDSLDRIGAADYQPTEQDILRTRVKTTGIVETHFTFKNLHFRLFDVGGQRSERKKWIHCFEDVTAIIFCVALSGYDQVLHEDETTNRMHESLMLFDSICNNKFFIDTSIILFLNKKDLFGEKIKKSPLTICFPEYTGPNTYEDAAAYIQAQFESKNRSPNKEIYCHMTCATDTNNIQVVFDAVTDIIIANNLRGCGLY
RGS16-Gao = RGS16-Galphao interaction regulator (human). O15492+P09471. bead-based flow cytometry RGS16-Galphao binding, fluorescence; actives lie on both sides. binding response (% of control), % at 10 µM. 220,000 tested, 0.38% active;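 further: Galphao activated by GDP with aluminum fluoride before binding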
RGS8-Gao = human RGS8-Galphao interaction regulation; P09471; multiplexed bead flow cytometry, RGS8-Galphao binding; actives lie on both sides; response (percent of control binding), % at 10 µM; 220,000 tested, 0.34% active; in the data active means response below about 60% or above about 140%; inactive means in between;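 further: Galphao activated as the GDP aluminium fluoride complex binding bead-coupled RGS8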
Avidin fluor = avidin bead compound fluorescence profile; 220,000 tested, 0.38% active; Avidin beads, compound fluorescence 488/530 nm, flow cytometry; hits give high values; fluorescence (KMESF) at 10 µM; in the data active means fluorescence above about 47
RGS4-Gao reg = modulates binding of RGS4 to human Galphao | AID 1415 | binding response (% of control), % at 10 µM | Multiplexed bead flow cytometry; actives lie on both sides | 220,000 tested, 0.33% active | P09471; in the data active means binding response below about 49% or above about 150%; inactive means in between;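 further: fluorescent Galphao activated with aluminum fluoride binding bead-coupled RGS4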
GSH fluor = compound fluoresces at 488/530 nm on GSH beads; GSH beads flow cytometry, compound fluorescence 488/530 nm; hits give high values; fluorescence (KMESF) at 10 µM; 190,000 tested, 0.25% active; in the data active means fluorescence above about 89;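 further: glutathione beads carrying GST-tagged Bcl family fusion proteins plus one bare bead set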
RGS4-Gao HTS = RGS4-Galphao interaction regulator (human); shares compounds with RGS16-Gao; multiplexed bead flow cytometry, RGS–Galpha-o binding; RGS4–Galpha-o binding response, % at 10 µM; 1,600 tested, 99% active; AID 1504;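 further: fluorescently labeled Galpha-o bound to GDP with aluminium fluoride binding biotinylated RGS beads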
Biotin-avidin = counter-screen: compounds disrupting biotin binding to avidin beads; shares compounds with RGS16-Gao; streptavidin beads, fluorescein-biotin binding, flow cytometry; inhibition, % at 10 µM; 1,700 tested, under 10 active; AID 1783;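 active means inhibition above 50%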;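 further: median green fluorescence of gated singlet beads compared with DMSO control wells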
RGS8-Gao confirm = confirmation of regulators of human RGS8-Galphao interaction. AID 1836. 1,700 tested, 3% active. bead-based flow cytometry RGS8-Galphao binding, fluorescence; actives lie on both sides. shares compounds with RGS16-Gao. binding response (% of control), % at 10 µM; in the data active means binding response below about 72% or above about 130%; inactive means in between;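 further: Galphao activated as GDP AlF4 complex before binding bead RGS8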
RGS7-Gao confirm = RGS7-Galphao interaction regulation, single point confirmation; response (percent of control binding), % at 10 µM; 1,700 tested, 7.8% active; bead-based flow cytometry RGS7-Galphao binding; actives lie on both sides; AID 1837; shares compounds with RGS16-Gao; in the data active means response below about 75% or above about 130%; inactive means in between;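 further: fluorescent Galphao activated with GDP and aluminum fluoride binding bead-coupled RGS7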
RGS16-Gao single = confirmation of regulators of human RGS16-Galphao interaction. shares compounds with RGS16-Gao. bead-based flow cytometry, RGS16-Galphao binding; actives lie on both sides. response (% of control binding), % at 10 µM. 1,700 tested, 4% active; in the data active means response below about 74% or above about 130%; inactive means in between;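 further: Galphao activated as the GDP aluminium fluoride complex binding bead-coupled RGS16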
RGS4-Gao confirm = confirmation of regulators of human RGS4-Galphao interaction | shares compounds with RGS16-Gao | RGS4-Galphao binding, multiplexed bead flow cytometry; actives lie on both sides | binding response (% of control), % at 10 µM | 1,700 tested, 4% active | AID 1840; in the data active means binding response below about 74% or above about 130%; inactive means in between
RGS19-Gao single = confirmation of regulators of human RGS19-Galphao interaction | shares compounds with RGS16-Gao | 1,700 tested, 5% active | response (percent of control binding), % at 10 µM | bead-based flow cytometry RGS19-Galphao binding; actives lie on both sides; in the data active means response below about 50% or above about 160%; inactive means in between
Numbers stand for hits; - = inactive; ? = inconclusive; . = not tested or not shown; [ ] = remark or other dose. Unless noted, how the calls were made is not given here.

SMILES	RGS7-Gao reg	RGS16-Gao	RGS8-Gao	Avidin fluor	RGS4-Gao reg	GSH fluor	RGS4-Gao HTS	Biotin-avidin	RGS8-Gao confirm	RGS7-Gao confirm	RGS16-Gao single	RGS4-Gao confirm	RGS19-Gao single
O=C(NCCc1ccncc1)Nc1cccc(Cl)c1	-	-	-	-	-	-	.	.	.	.	.	.	.
Cc1cccc(OCC(=O)OC2CCN(C)CC2)c1	-	-	-	-	-	-	.	.	.	.	.	.	.
CCc1ccc(/C=C2/C(=O)N(CC)C(=S)N2C)s1	199[activator]	-	170[activator]	-	198[activator]	-	.	-	-	-	-	-	-
CC(=O)Nc1ccc(S(=O)(=O)NCC(=O)OCC(=O)N2CCN(c3ccccc3)CC2)cc1	-	21	-	-	-	-	82	-	-	-	-	-	-
COc1ccccc1NC(=S)NCc1ccc(S(N)(=O)=O)cc1	-	-	-	-	-	-	.	.	.	.	.	.	.
COc1ccccc1C1C(C(=O)NCc2ccccc2)=C(C)Nc2ncnn21 (stereo not drawn)	-	-	-	-	-	-	.	.	.	.	.	.	.
COCCCN1CN(Cc2ccccc2)CNC1=S	-	-3.3	-	-	-	-	79	-	-	-	-	-	-
OCCCN1CCN(CCCOc2ccccc2-c2ccccc2)CC1	-	178.9[activator]	-	-	-	-	106.9	-	-	-	-	-	-
Cc1cccc(NC(=O)c2sc3nc(-c4ccccc4)cn3c2C)n1	-	-	-	-	-	-	.	.	.	.	.	.	.
CCc1nccn1S(=O)(=O)c1cc(C)c(OC)cc1C	-	-	-	-	-	-	.	.	.	.	.	.	.
CCOC(=O)C1CCN(S(=O)(=O)Cc2ccccc2)CC1	-	-	-	-	-	-	.	.	.	.	.	.	.
O=C(CCCOc1ccc(Cl)cc1Cl)Nc1ncccn1	?	-	-	-	-	.	.	.	.	.	.	.	.
O=C(NCc1ccco1)c1ccc(COc2ccc(Cl)cc2)cc1	-	11.7	-	-	-	-	89.0	-	-	-	-	-	-
Cc1ccc(C)n1-c1cccc(C(=O)O)c1	22.0	-	49.2	-	-	-	84.0	.	.	.	.	.	.
COc1ccc(-c2cc(C(F)(F)F)nc(SCC(=O)NCc3cnn(C)c3C)n2)cc1OC	-	-	-	-	-	-	.	.	.	.	.	.	.
COc1ccc2[nH]c(=O)c(CNc3ccc(C)cc3C)cc2c1	?	-	-	-	-	.	.	.	.	.	.	.	.
COc1ccc(-c2cc(C(F)(F)F)nc(SCC(=O)N(C)Cc3cn(C)nc3C)n2)cc1OC	-	0.0	-	-	-	-	78	-	-	-	-	-	-
CCCC(=O)NCn1nnc(-c2ccc(Cl)cc2)n1	295.2[activator]	273.4[activator]	-	50	346.2[activator]	-	.	-	-	-	-	-	-
CC1=NCCN1CCNC(=O)Nc1ccc(F)cc1	?	-	-	-	-	.	.	.	.	.	.	.	.
O=C(NNC(=S)Nc1ccc(Br)cc1Cl)c1ccncc1	164[activator]	-	-	90	-	-	112	-	-	-	-	-	-
